# Compounds without any hit were thinned out: in the full panel of roughly 83,000, 20% have a hit.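 How to read the values: 0–100, growth inhibition (40 = 60% inhibited); 0, no net growth; -100 to 0, cell death (-40 = 40% of starting cells died; -100 = all dead).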 A number with no mark means an inactive call. Calls of active or inactive are those of the source. The calls were made as follows: active = growth percent below 10; inactive = the rest.
# System: HL-60(TB) leukemia
# Test: NCI-60 one-dose screen, 48 h (100 = growth as untreated, 0 = no growth, -100 = all killed)
# Conditions: 10 µM unless noted
row,Compound,growth
1,COc1cc2c(Nc3ccc(-c4ccc(N)cc4)cc3)ncnc2c(OC)c1OC,11.7%
2,COc1cc(/C=C(/c2ccccc2)[N+](=O)[O-])c(OC)c2c1OCO2,-23% (active)
3,CCOC(=O)c1nc(Nc2cc(C)[nH]n2)c2ccccc2n1,106%
4,BrCCCOc1ccc(Oc2ccc(OCCCBr)cc2)cc1,106%
5,O=c1oc2cc(OS(=O)(=O)c3ccccc3)ccc2c2c1CCCCC2,18.6%
6,C=CC(=O)N(C)[C@H]1C[C@H]2OC(C)(C1OC)n1c3ccccc3c3c4c(c5c6ccccc6n2c5c31)C(=O)NC4 (stereo partly specified),-11.2% (active)
7,COc1ccc(CN2C(=O)C(Cl)=C(Nc3cccc(C(F)(F)F)c3)C2=O)cc1,29%
8,Cc1ccc2c(n1)C(=O)C(Br)=C(CC(C)C)C2=O,58.4%
9,COc1ccc2c(c1)CC[C@@H]1[C@@H]2CC[C@]2(C)C3C(=CCC4C(=O)N(c5ccccc5)C(=O)C43)C[C@@H]12 (stereo partly specified),81.6%
10,Cc1ccc(C)c(/C=C2\CN(C(=O)OC(C)(C)C)C/C(=C\c3cc(C)ccc3C)C2=O)c1,10.7%
11,CC(=O)O[C@H]1CC[C@@]2(C)[C@@H](CC[C@@H]3[C@@H]2CC(=O)[C@@]2(C)[C@H]3C[C@@H](C3CCCC3=O)[C@@H]2C(C)=O)C1 (stereo partly specified),51.8%
12,COc1ccc(/C=C(/C(=O)N2CCCC2)c2cc(OC)c(OC)c(OC)c2)cc1,-14.7% (active)
13,CCOc1ncc([N+](=O)[O-])c(OCC)n1,108%
14,Fc1ccc(-c2nc(-c3nc4ncccc4[nH]3)cc3c2[nH]c2ccccc23)cc1F,86.4%
15,O=C(NCCCNc1cc(-c2cn(-c3ccccc3)nc2-c2cccc(O)c2)ccn1)c1ccccc1,8.91% (active)
16,CC(C)(C)c1nn(-c2ccccc2)c2c1COCN2Cc1ccc(Cl)cc1,43.5%
17,Cc1ccc(C)c(COc2cc(NC(=O)c3ccc4c(c3)OCO4)ccc2N(C)S(C)(=O)=O)c1,-5.51% (active)
18,CCOC(=O)C#Cc1c(C(=O)OCC)nnn1[C@@H]1O[C@H](COC(C)=O)[C@@H](OC(C)=O)[C@H]1OC(C)=O,74%

row,Compound,growth
1,Cc1ccc(S(=O)(=O)c2nc(-c3ccccc3)oc2S(C)=O)cc1 (stereo unspecified),-47.4% (active)
2,Cc1cc(N2CCOCC2)nc(N(CCNc2ccnc3cc(Cl)ccc23)Cc2ccco2)n1,-65.1% (active)
3,CC1SC(c2c(Cl)cccc2Cl)N(NC(=O)c2[nH]c3ccc(F)cc3c2-c2ccccc2)C1=O (stereo unspecified),103%
4,O=C(c1ccccc1)c1c(/C=C/c2ccccc2)nc2ccccc2c1/C=C/c1ccc(Br)cc1,112%
5,Nc1n[nH]c2cc(F)c([C@@H]3Nc4c(F)cc5[nH]ncc5c4[C@H]4C5CCC(C5)[C@@H]34)cc12 (stereo partly specified),-30.1% (active)
6,Cc1ccc(C)c2c(C)c(C(=O)Nc3cccc(-n4cccn4)c3)oc12,87.9% [50 µM]
7,O=C(Nc1ncc(Cc2ccccc2)s1)c1cc(-c2ccccc2)nc2ccccc12,99.2%
8,CSc1ccc(-c2n[nH]nc2-c2cc3ccccc3s2)cc1,38%
9,CN(N)c1nc2sc3c(c2c(=O)[nH]1)CCCC3,102%
10,Cc1ccc2oc(=O)cc(C3c4ccc([nH]4)C(c4cc(=O)oc5ccc(C)cc45)c4ccc([nH]4)C(c4cc(=O)oc5ccc(C)cc45)c4ccc([nH]4)C(c4cc(=O)oc5ccc(C)cc45)c4ccc3[nH]4)c2c1 (stereo unspecified),-24% (active)
11,COc1cc(/C=C/c2ccnc3ccccc23)cc(OC)c1OC,15.7%
12,O=C1c2ccccc2-c2ccccc2C1(Cl)Cl,-39.6% (active)
13,COc1ccc(-c2nn(-c3ccc(NC(=O)Nc4cc(C(F)(F)F)cc(C(F)(F)F)c4)cc3)cc2-c2ccncc2)cc1Cl,4.01% (active)
14,COc1ccc(-c2nnc3c4[nH]cnc4ncn23)c(OC)c1,12.8%
15,COc1ccc(Cn2nc(-c3ccccc3)c3c2CCc2cnoc2-3)cc1,69.4%
16,Cn1cc(-c2csc(-c3c[nH]c4ncccc34)n2)c2cc(F)cnc21,79.8%
17,CCOC(=O)C1=C(CC(O)c2ccc(OC)cc2OC)NC(=O)NC1c1ccccc1 (stereo unspecified),-33.9% (active)
18,O=C(/C=C/c1ccc(Br)cc1)c1ccc(-n2cc(CN3CCN(c4cc5c(cc4F)c(=O)c(C(=O)O)cn5C4CC4)CC3)nn2)cc1,94.3%

# Reference: PubChem BioAssay (NCI)
